The results in this text go back to PubChem BioAssay (EPA / NIEHS).

One may read the AC50 as the concentration giving half of the maximal activity seen.

Results filed as inconclusive are left out. Active and inactive are the calls of the source. Rule for the calls: active = hit-call score of the fitted dose curve at least 0.9, where 1 is the maximum; inconclusive = response in the unintended direction; inactive = score below 0.9.

Sequence of human Ephrin type-A Receptor 1 (EphA1), EPHA1 (gene 2041) (P21709 whole entry, looked up): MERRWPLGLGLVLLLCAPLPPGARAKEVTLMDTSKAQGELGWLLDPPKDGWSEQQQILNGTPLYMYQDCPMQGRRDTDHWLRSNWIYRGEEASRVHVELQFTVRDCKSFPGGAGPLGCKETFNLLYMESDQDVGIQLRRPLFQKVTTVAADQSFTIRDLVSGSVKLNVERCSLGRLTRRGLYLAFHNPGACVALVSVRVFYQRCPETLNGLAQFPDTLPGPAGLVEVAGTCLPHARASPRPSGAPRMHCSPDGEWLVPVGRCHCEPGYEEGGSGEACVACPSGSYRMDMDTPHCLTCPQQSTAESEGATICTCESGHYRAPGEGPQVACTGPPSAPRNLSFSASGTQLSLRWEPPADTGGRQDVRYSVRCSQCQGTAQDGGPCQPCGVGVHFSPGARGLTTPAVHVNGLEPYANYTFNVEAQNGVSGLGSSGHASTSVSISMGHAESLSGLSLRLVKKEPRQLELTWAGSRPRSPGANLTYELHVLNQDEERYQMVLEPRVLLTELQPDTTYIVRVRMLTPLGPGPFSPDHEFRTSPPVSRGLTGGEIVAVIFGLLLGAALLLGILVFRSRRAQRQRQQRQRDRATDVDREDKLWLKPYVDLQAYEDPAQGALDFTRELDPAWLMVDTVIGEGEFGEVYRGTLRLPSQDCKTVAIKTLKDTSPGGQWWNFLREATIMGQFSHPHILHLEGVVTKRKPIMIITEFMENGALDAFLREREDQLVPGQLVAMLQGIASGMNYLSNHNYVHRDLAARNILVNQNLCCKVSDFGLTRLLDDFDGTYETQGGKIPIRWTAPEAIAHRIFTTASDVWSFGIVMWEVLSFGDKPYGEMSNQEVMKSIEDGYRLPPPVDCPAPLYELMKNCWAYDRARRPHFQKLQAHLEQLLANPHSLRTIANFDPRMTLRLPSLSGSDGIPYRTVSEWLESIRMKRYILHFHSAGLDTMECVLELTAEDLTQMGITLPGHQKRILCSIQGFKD

The target in the test is human Ephrin type-A Receptor 1 (EphA1), EPHA1 (gene 2041) (UniProt P21709). The test can be described thus: NVS_ENZ_hEphA1: NovaScreen (NVS) Enzymatic Assay for human Ephrin type-A Receptor 1 (EphA1) (AID 2283158). On the procedure:
NVS_ENZ_hEphA1 is a biochemical, single-readout assay that uses extracted gene-proteins in a cell-free assay. Measurements were taken 1 hour after chemical dosing in a 384-well plate.NVS_ENZ_hEphA1 is one of one assay component(s) measured or calculated from the NVS_ENZ_hEphA1 assay. It is designed to make measurements of enzyme activity, a form of enzyme reporter, as detected with fluorescence intensity signals by Fluorescence and electrophoretic mobility shift technology.Data from the assay component NVS_ENZ_hEphA1 was analyzed into 1 assay endpoint. This assay endpoint, NVS_ENZ_hEphA1, was analyzed in the positive analysis fitting direction relative to DMSO as the negative control and baseline of activity. Using a type of enzyme reporter, loss-of-signal activity can be used to understand changes in the enzymatic activity as they relate to the gene EPHA1. Furthermore, this assay endpoint can be referred to as a primary readout, because this assay has produced multiple assay endpoints where this one serves a enzymatic activity function. To generalize the intended target to other relatable targets, this assay endpoint is annotated to the kinase intended target family, where the subfamily is receptor tyrosine kinase.
Binding assays used specific radioligands (tritiated, iodinated) with non-radioactive competitive displacement ligands in agonist or antagonist protocols (as indicated) and various reference compounds and inhibitors to titrate specific binding to receptors and transporters. Most enzyme assays (CYPs, kinases, phosphatases, proteases, HDACs) used recombinant protein and specific substrates (fluorescence mostly, some colorimetric and radioactive) and inhibitors, followed by a biochemical separation of substrate and product. All assays for the biochemical HTS were initially run in duplicate at a single concentration (10 uM for CYP450 assays and 25 uM for all others). Assay-chemical combinations meeting a pre-defined threshold (e.g., 30% inhibition and other criteria defined below) were then run in singleton concentration-response format with maximum concentration of 20 uM for CYPs and 50 uM for all others. Each assay was run with positive and negative controls, and concurrent controls on every plate. The follow-up (secondary) screen tested active chemical-pairs in concentration series, as well as a few additional assays not tested in the primary screen, some selected negative inactives, and several cases re-run in the concentration series for confirmatory purposes.
On to `CCO[Si](CCCS)(OCC)OCC`, for which the call was inactive. Same read-out and setting: with `CC(C)[C@@H]1CC[C@@H](C)CC1=O` the entry was “inactive”. On the same count and under the same terms, with `COc1cc2ncnc(Nc3cccc(Cl)c3)c2cc1OC` the entry was “inactive”; with `O=[N+]([O-])c1cc(C(F)(F)F)ccc1Cl`, “inactive”. As to `CC1CCC2CC1C2(C)C` (centres undefined), the AC50 is 21.3 µM (active).

For the compound `CC1COc2ccccc2N1C(=O)C(Cl)Cl` (centres undefined), the compound was called inactive. For the compound `CC(C)Oc1ccccc1O`, the compound was classed as inactive. Same read-out and setting: in the case of `COC(=O)OC` it was “inactive”; in that of `CCCCO`, “inactive”. The same measure, in the same setting: in the case of `OCC(CO)(CO)COCC(CO)(CO)CO` it was “inactive”; in that of `OC1C(O)C(O)C(O)C(O)C1O` (centres undefined), “inactive”. As for `Cc1ccc2ccccc2n1`, the outcome was inactive. The same measure, in the same setting: with `CC(CCO)CCCC(C)(C)O` (centres undefined) the entry was “inactive”. For the compound `CC(=O)OCc1ccc2c(c1)OCO2`, the AC50 is 8.23 µM (active).

On to `CC1(C)[C@H]2CC[C@]1(C)[C@H](O)C2`, for which the compound was called inactive. For the compound `CCn1c2ccccc2c2cc(N)ccc21`, the AC50 is 19.3 µM (active). Take `C#C[C@]1(O)CC[C@H]2[C@@H]3CCC4=Cc5oncc5C[C@]4(C)[C@H]3CC[C@@]21C`: the compound was called inactive. Still for that read-out and setting: with `CC(C)[C@H]1CC[C@@H](C)CC1=O` the entry was “inactive”. Still for that read-out and setting: in the case of `CCCCC/C=C/C=C/C=O` it was “inactive”.
